The source made the active and inactive calls. The calls were made as follows: active = hit-call score of the fitted dose curve at least 0.9, where 1 is the maximum; inactive = score below 0.9.
How the values were obtained:
Details in all cases: mRNA level, 48 h; actives raise or lower the signal
[1] = read-out: Glutamate-cysteine ligase regulatory (GCLM), GCLM (gene 2730); assay: LTEA_HepaRG_GCLM: Life Technologies and Expression Analysis (LTEA) Assay for Glutamate-cysteine ligase regulatory (GCLM) using HepaRG (AID 2283500)
Summary of the method: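 Human liver HepaRG cultures receive test chemicals for 48 hours at up to 100 uM in 0.5% DMSO. GCLM expression is measured by qRT-PCR and analysed for increases or decreases against vehicle.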

[2] = read-out: Glutathione S-transferase M3 (GSTM3), GSTM3 (gene 2947); assay: LTEA_HepaRG_GSTM3: Life Technologies and Expression Analysis (LTEA) Assay for Glutathione S-transferase M3 (GSTM3) using HepaRG (AID 2283501)
Summary of the method: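 HepaRG, plated 48 h, then serum-free induction medium; test chemical 48 h, duplicate; 100 uM top, half-log x8, 0.5% DMSO. Read-out: GSTM3 mRNA (TaqMan qRT-PCR, Fluidigm array). Bidirectional fit vs DMSO.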

[3] = read-out: Heat shock 70 kDa protein 1 (HSPA1A), gene 3303; assay: LTEA_HepaRG_HSPA1A: Life Technologies and Expression Analysis (LTEA) Assay for Heat shock 70 kDa protein 1 (HSPA1A) using HepaRG (AID 2283502)
Summary of the method: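 HSPA1A induction in human HepaRG liver cells is measured after 48 h of chemical treatment (100 uM maximum, 0.5% DMSO vehicle). Expression comes from qRT-PCR normalized to endogenous controls.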

[4] = read-out: Hypoxia-inducible factor 1-alpha (Homo sapiens) (UniProt Q16665); assay: LTEA_HepaRG_HIF1A: Life Technologies and Expression Analysis (LTEA) Assay for Hypoxia-inducible factor 1 (HIF1A) Trancription factor using HepaRG (AID 2283503);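 also: HIF1A transcript by TaqMan qRT-PCR normalized to ACTB GAPDH and POLR2A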
Summary of the method: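 HepaRG, 48 h exposure, 8-pt half-log series from 100 uM, 0.5% DMSO vehicle, duplicates. Readout: HIF1A transcript by qRT-PCR (Fluidigm array), housekeeping-normalised. Bidirectional curve fit vs DMSO baseline.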

[5] = read-out: 3-Hydroxy-3-Methylglutaryl-CoA Synthase 2 (HMGCS2), HMGCS2 (gene 3158); assay: LTEA_HepaRG_HMGCS2: Life Technologies and Expression Analysis (LTEA) Assay for 3-Hydroxy-3-Methylglutaryl-CoA Synthase 2 (HMGCS2) using HepaRG (AID 2283504)
Summary of the method: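 HepaRG, plated 48 h then switched to serum-free induction media; cmpd 8-pt, max 100 uM, 1/2-log, 0.5% DMSO, n=2, 48 h. HMGCS2 mRNA by Fluidigm TaqMan qRT-PCR, ACTB/GAPDH/POLR2A norm; bidirectional fit vs DMSO.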

HGF (gene 3082) = assay: LTEA_HepaRG_HGF: Life Technologies and Expression Analysis (LTEA) Assay for Hepatocyte Growth Facto (HGF) using HepaRG (AID 2283505)
Summary of the method: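 Read-out is HGF transcript level by qRT-PCR, normalized to three housekeeping genes, fitted bidirectionally against 0.5% DMSO vehicle. Human HepaRG cells received test chemicals for 48 h at up to 100 uM.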

[6] = read-out: Insulin Like Growth Factor 1 (IGF1), IGF1 (gene 3479); assay: LTEA_HepaRG_IGF1: Life Technologies and Expression Analysis (LTEA) Assay for Insulin Like Growth Factor 1 (IGF1) using HepaRG (AID 2283506)
Summary of the method: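 Using human HepaRG liver cells, IGF1 transcript induction or suppression is measured 48 h after dosing across eight concentrations capped at 100 uM. Values derive from bidirectional concentration-response fitting with DMSO as baseline.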

[7] = read-out: Intercellular Adhesion Molecule 1 (ICAM1), ICAM1 (gene 3383); assay: LTEA_HepaRG_ICAM1: Life Technologies and Expression Analysis (LTEA) Assay for Intercellular Adhesion Molecule 1 (ICAM1) using HepaRG (AID 2283507)
Summary of the method: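 Readout is qRT-PCR mRNA level, normalized to three housekeeping genes and fitted bidirectionally against 0.5% DMSO vehicle. Human HepaRG cultures received compound for 48 h, top concentration 100 uM with half-log dilutions.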

[8] = read-out: Insulin-like growth factor-binding protein 1 (IGFBP1), IGFBP1 (gene 3484); assay: LTEA_HepaRG_IGFBP1: Life Technologies and Expression Analysis (LTEA) Assay for Insulin-like growth factor-binding protein 1 (IGFBP1) using HepaRG (AID 2283508)
Summary of the method: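 Thawed HepaRG cells are plated for 48 h, switched to serum-free induction medium, then dosed in duplicate for another 48 h (100 uM top, half-log steps). Lysates in RLT go to qRT-PCR, and gain or loss of signal is fitted relative to vehicle.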

[9] = read-out: Interleukin 6 (IL6), IL6 (gene 3569); assay: LTEA_HepaRG_IL6: Life Technologies and Expression Analysis (LTEA) Assay for Interleukin 6 (IL6) using HepaRG (AID 2283509)
Summary of the method: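 HepaRG, ~100,000 cells/well, 48 h pre-culture; serum-free induction medium; cmpd 8-pt half-log from 100 uM, 0.5% DMSO, duplicate, 48 h. Lysis in RLT, TaqMan qRT-PCR; gain or loss vs DMSO.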

Measured: AC50

Chain of Hypoxia-inducible factor 1-alpha (Homo sapiens) (Q16665 whole entry, looked up): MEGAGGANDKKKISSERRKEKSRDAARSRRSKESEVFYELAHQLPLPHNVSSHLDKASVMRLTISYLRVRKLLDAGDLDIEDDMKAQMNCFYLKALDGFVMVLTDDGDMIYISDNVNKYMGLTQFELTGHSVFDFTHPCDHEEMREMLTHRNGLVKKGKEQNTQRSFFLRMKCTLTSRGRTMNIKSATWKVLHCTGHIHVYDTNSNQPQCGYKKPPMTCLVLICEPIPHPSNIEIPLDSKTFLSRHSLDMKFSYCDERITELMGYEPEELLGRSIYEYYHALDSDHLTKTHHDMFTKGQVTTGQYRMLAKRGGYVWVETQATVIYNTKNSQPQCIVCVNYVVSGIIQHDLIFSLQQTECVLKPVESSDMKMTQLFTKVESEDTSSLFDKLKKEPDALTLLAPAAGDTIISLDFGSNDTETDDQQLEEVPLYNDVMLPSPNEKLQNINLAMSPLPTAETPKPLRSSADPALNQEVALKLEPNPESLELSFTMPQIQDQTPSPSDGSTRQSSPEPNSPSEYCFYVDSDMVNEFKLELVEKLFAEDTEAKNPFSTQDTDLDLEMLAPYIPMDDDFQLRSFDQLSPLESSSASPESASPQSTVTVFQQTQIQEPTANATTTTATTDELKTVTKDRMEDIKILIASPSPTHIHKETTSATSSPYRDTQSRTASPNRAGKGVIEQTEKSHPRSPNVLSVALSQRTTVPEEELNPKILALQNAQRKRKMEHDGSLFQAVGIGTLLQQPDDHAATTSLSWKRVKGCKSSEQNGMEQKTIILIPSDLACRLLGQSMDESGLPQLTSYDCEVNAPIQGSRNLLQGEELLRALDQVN

COc1cc(OC)nc(NC(=O)NS(=O)(=O)c2ncccc2OCC(F)(F)F)n1
active: [3] 0.237 µM
inactive: all other assays above

CC(C)Nc1nc(Cl)nc(NC(C)C)n1
active: [5] 23.6 µM
not listed: [6] | [9]
inactive: all other assays above

CCCC(=NOCC)C1=C(O)CC(CC(C)SCC)CC1=O (stereo not given)
inactive: all assays above

CCOc1cc(C(C)(C)C)ccc1C1COC(c2c(F)cccc2F)=N1 (stereo not given)
active: [5] 46.9 µM | [6] 16.6 µM
inactive: all other assays above

CCN(CC)C(=O)C(C)Oc1cccc2ccccc12 (stereo not given)
active: [5] 76.9 µM | [6] 66.3 µM
not listed: [9]
inactive: all other assays above

CC(C)C1(C)N=C(c2ncccc2C(=O)O)NC1=O (stereo not given)
not listed: [6]
inactive: all other assays above

CO/N=C(/C1=NOCCO1)c1ccccc1Oc1ncnc(Oc2ccccc2Cl)c1F
active: [1] 19.5 µM | [5] 21.9 µM | [6] 10.6 µM | [7] 29.4 µM | [8] 20.3 µM
inactive: [2] | [3] | [4] | HGF (gene 3082)

COP(=S)(OC)SCn1nnc2ccccc2c1=O
not listed: [6]
inactive: all other assays above

Cc1ccc(N=CN(C)C=Nc2ccc(C)cc2C)c(C)c1
not listed: [9]
inactive: all other assays above

Cc1nc(N(C)C)nc(OC(=O)N(C)C)c1C
inactive: all assays above

CSC(=O)c1c(C(F)F)nc(C(F)(F)F)c(C(=O)SC)c1CC(C)C
active: [5] 85.8 µM | [8] 49.8 µM
not listed: [6]
inactive: all other assays above

CCCCC(O)(Cn1cncn1)c1ccc(Cl)cc1Cl (stereo not given)
inactive: [1]
active: [2] 82.6 µM | [3] 18.8 µM | [4] 80.6 µM | [5] 77.9 µM | HGF (gene 3082) 75.3 µM | [7] 83.9 µM | [8] 79.3 µM | [9] 72 µM

COC(=O)N(C(=O)N1CO[C@@]2(C(=O)OC)Cc3cc(Cl)ccc3C2=N1)c1ccc(OC(F)(F)F)cc1
active: [6] 4.25 µM | [8] 40 µM
not listed: [5] | [9]
inactive: all other assays above

CC1(C)C(C(=O)OC(C#N)c2cccc(Oc3ccccc3)c2)C1(C)C (stereo not given)
not listed: [9]
inactive: all other assays above

COc1ccc(-c2ccccc2)cc1NNC(=O)OC(C)C
not listed: [6] | [9]
inactive: all other assays above

Clc1cccc(C(Cl)(Cl)Cl)n1
not listed: [6] | [9]
inactive: all other assays above

CCOc1nc(F)cc2nc(S(=O)(=O)Nc3c(Cl)cccc3Cl)nn12
active: [6] 14.4 µM | [8] 50 µM
not listed: [5] | [9]
inactive: all other assays above

CCCCOCN(C(=O)CCl)c1c(CC)cccc1CC
not listed: [6] | [9]
inactive: all other assays above

O=C1C2CC=CCC2C(=O)N1SC(Cl)(Cl)Cl (stereo not given)
active: [8] 20.2 µM
not listed: [5] | [9]
inactive: all other assays above

CNC(=O)Oc1cccc2ccccc12
not listed: [6]
inactive: all other assays above

CCOP(=O)(OCC)Oc1nc(Cl)c(Cl)cc1Cl
active: [4] 49.8 µM | [5] 84.8 µM
not listed: [9]
inactive: all other assays above

COP(=S)(OC)Oc1ccc([N+](=O)[O-])c(C)c1
not listed: [6]
inactive: all other assays above

From PubChem BioAssay (EPA / NIEHS)
